According to PubChem BioAssay:
Results filed as inconclusive are left out. The source made the active and inactive calls.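 The calls were made as follows, unless noted: active = inhibition above 50%, about 3 SD of the validation set; inactive = the rest.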

Tests used:
[1] = rapamycin-like changes in RPL19A-GFP expression – cell-based, S. cerevisiae, multiplex flow cytometry, primary screen (AID 1862; in the data active = percent of DMSO control GFP below about 86%;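 also: lower values mimic rapamycin by blocking the RPL19A rise seen in DMSO cells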); conditions: S. cerevisiae RPL19A-GFP strain, flow cytometry fluorescence, 3 h; at 10 µM; stronger effect = lower value
[2] = TOR pathway GLN3 branch reporter MEP2-GFP changes – S. cerevisiae, multiplex flow cytometry, primary screen (AID 1867;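 active = GFP response, as percent of the DMSO control, above the screen-wide mean plus 3 SD, about 139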;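 also: median GFP channel fluorescence of barcode-gated MEP2-GFP cells measured by flow cytometry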); conditions: S. cerevisiae MEP2-GFP strain, 3 h, at 10 µM, stronger effect = higher value, 100% means same as DMSO wells
[3] = TOR pathway RTG branch CIT2 reporter changes – S. cerevisiae, GFP fusion, multiplex flow cytometry, primary screen (AID 1870;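 active = percent response above a set limit, the screen-wide mean plus 3 SD, cut at about 130% in these data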;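 also: barcoded CIT2-GFP strain pooled with four other GFP strains with rapamycin as positive control; median GFP fluorescence per well over plate mean of DMSO wells so 100% = DMSO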); conditions: S. cerevisiae CIT2-GFP expression, 3 h, at 10 µM, stronger effect = higher value
[4] = TOR pathway LAP4-GFP level changes – S. cerevisiae, multiplex flow cytometry, primary screen (AID 1873;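 active = GFP signal, as percent of the solvent control, above the screen mean plus 3 SD, about 149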); conditions: S. cerevisiae LAP4-GFP expression, 3 h, at 10 µM, stronger effect = higher value
[5] = yeast AGP1-GFP level changes, GLN3 branch – cell-based, multiplex flow cytometry, S. cerevisiae, primary screen (AID 1887;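 active = GFP signal above the screen-wide mean plus 3 SD, that is over about 124.5% of the solvent control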;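 also: AGP1-GFP fusion strain of S. cerevisiae within a five-strain barcoded multiplex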); conditions: 3 h, at 10 µM, stronger effect = higher value
[6] = reduced mouse 2C T cell binding to pMHC/ICAM-1 vesicles – MLPCN validation set, flow cytometry, LFA-1/ICAM-1 modulator project, pilot screen (AID 2523;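 active = response below a set limit, under 55% cells CD8-positive and vesicle-bound, and CD8 cells' 90th-percentile brightness under 279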;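 as to vesicle binding response: mean PE anti-B7-1 fluorescence of CD8+ cells relative to row control; 100% = QL9-loaded vesicles with DMSO vehicle in the same plate row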); conditions: 2C mouse CD8+ T cells, at 7 µM, stronger effect = lower value; double positive events: measured here: CD8+/vesicle+ event percentage
[7] = biological target: Integrin beta-1 (Homo sapiens) + Integrin alpha-4 (Homo sapiens) (UniProt P13612+P05556); assay: alpha4beta1 integrin LIBS antibody binding reduction – U937 cells, HUTS-21 mAb, flow cytometry, validation set, VLA-4 allosteric modulator project, pilot screen (AID 2674); conditions: HUTS-21 LIBS mAb binding, at 6.7 µM, stronger effect = higher value, binding induced by LDV ligand;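 also: antibody binding induced by the VLA-4 ligand LDV present at three times its Kd; 0% = LDV ligand with antibody and no compound and 100% = antibody without LDV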
[8] = calorie-restriction mimetic ROS inhibitors, yeast – validation compound set, pilot screen (AID 2706;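 active = superoxide response below 65% of plate, a cut near 3 SD across the whole screen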;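 also: yeast exposed to compound for one week at 30 degrees C before staining; 100% = mean of all compound wells on the same plate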); conditions: S. cerevisiae aging, superoxide DHE fluorescence; at 10 µM, stronger effect = lower value
[9] = biological target: Beta-adrenergic receptor kinase 1 (Homo sapiens) (UniProt P25098); assay: GRK2 binders displacing RNA aptamer, biochemical, validation, human GRK2, bead flow cytometry (AID 488806;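 active = aptamer binding inhibition above 30%, about 3 SD of noise from non-fluorescent compounds; inactive = inhibition at or below 30%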); conditions: bead-bound GRK2, FAM-aptamer displacement, at 10 µM, stronger effect = higher value
[10] = biological target: AP-2 complex subunit beta (Homo sapiens) (UniProt P63010); assay: beta-arrestin/AP2 interaction blockers – biochemical, validation set, GST-AP2 beads, flow cytometry, pilot screen (AID 504541;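 active = inhibition above 54%, about 3 SD of non-fluorescent compounds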;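 also: AP2 carries R879A mutation and is captured from E. coli lysate; bead-bound FITC arrestin peptide fluorescence measuring arrestin peptide binding to AP2; 0% = DMSO wells and 100% = excess unlabeled arrestin peptide control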); conditions: FITC arrestin peptide, at 10 µM, stronger effect = higher value, AP2 beta2 appendage fragment, R879A mutant
[11] = cytosolic pH regulators acting via V-ATPase – S. cerevisiae, pHLuorin, HTS validation (AID 504600; in the data active = response above about 15%;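 also: plate controls were DMSO for no effect and reference compound for full effect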); conditions: V-ATPase proton transport, at 10 µM, stronger effect = higher value
[12] = system: anti-desmoglein-3 scFv antibody binding to human DSG3; assay: blockers of pathogenic pemphigus antibody–desmoglein-3 binding – biochemical, validation compound set, bead-based, flow cytometry, pilot screen (AID 588368;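 active = binding below the plate cutoff, the plate median minus 3 SD, with a reading above zero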;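 also: signal is the median channel fluorescence of bead-bound GFP antibody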); conditions: Protein G beads, DSG3-Fc, scFv-GFP binding, at 10 µM, stronger effect = lower value
[13] = Nile Red efflux blockade in pump-expressing yeast – validation compound set, multiplex, phenotypic, pilot screen (AID 588506;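 active = efflux inhibition above 0.42, the validation set average plus 4 SD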;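 also: Nile Red retained in cells so higher fluorescence means more efflux inhibition; 0 = negative control wells and 1 = enniatin B 25 µM full block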); conditions: S. cerevisiae pump-expressing triplex, Nile Red efflux flow cytometry; at 10 µM; stronger effect = higher value; the pumps come from Candida albicans
[14] = biological target: ATP-binding cassette sub-family B member 6 (Homo sapiens) (UniProt Q9NP58); assay: blockers of ABCB6-driven porphyrin uptake – K562-ABCB6 cells, flow cytometry, validation set, pilot screen (AID 588550;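 active = inhibition above the screen-wide mean plus 3 SD, about 51%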;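 also: 0% = DMSO wells and 100% = benzethonium chloride 70 µM positive control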); conditions: K562-ABCB6 porphyrin accumulation, 1 h, at 10 µM, stronger effect = higher value
[15] = AML differentiation inducers, ER-HoxA9 marrow cells – cell-based, GFP/MAC1 double positive, flow cytometry, validation set, primary screen (AID 588685;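 active = differentiation response of at least 50%, scaled between solvent and reference control, from cells with both markers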;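 also: compound exposure lasts four days before antibody staining and flow analysis; 0% = DMSO wells and 100% = 5 µM fulvestrant positive control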); conditions: stronger effect = higher value, normalized: vehicle 0, fulvestrant 100

Beta-adrenergic receptor kinase 1 (Homo sapiens), sequence (P25098 whole entry, looked up): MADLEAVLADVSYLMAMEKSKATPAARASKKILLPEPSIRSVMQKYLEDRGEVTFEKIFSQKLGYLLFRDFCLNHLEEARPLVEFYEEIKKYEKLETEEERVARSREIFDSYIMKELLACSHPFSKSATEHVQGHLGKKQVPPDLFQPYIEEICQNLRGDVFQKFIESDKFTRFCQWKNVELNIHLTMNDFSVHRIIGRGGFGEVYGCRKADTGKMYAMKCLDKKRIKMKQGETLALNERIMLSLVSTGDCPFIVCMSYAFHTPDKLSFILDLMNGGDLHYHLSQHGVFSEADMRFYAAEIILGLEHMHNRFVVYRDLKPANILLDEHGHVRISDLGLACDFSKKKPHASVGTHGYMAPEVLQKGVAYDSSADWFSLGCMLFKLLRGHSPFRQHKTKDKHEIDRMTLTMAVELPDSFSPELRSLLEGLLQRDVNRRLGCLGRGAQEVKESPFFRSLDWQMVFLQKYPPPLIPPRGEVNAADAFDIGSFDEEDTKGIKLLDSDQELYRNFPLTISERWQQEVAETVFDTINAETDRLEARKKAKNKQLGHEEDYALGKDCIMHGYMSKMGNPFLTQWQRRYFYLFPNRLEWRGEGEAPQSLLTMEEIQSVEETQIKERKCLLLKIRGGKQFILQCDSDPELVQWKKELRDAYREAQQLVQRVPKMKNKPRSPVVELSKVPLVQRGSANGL
ATP-binding cassette sub-family B member 6 (Homo sapiens), sequence (Q9NP58 whole entry, looked up): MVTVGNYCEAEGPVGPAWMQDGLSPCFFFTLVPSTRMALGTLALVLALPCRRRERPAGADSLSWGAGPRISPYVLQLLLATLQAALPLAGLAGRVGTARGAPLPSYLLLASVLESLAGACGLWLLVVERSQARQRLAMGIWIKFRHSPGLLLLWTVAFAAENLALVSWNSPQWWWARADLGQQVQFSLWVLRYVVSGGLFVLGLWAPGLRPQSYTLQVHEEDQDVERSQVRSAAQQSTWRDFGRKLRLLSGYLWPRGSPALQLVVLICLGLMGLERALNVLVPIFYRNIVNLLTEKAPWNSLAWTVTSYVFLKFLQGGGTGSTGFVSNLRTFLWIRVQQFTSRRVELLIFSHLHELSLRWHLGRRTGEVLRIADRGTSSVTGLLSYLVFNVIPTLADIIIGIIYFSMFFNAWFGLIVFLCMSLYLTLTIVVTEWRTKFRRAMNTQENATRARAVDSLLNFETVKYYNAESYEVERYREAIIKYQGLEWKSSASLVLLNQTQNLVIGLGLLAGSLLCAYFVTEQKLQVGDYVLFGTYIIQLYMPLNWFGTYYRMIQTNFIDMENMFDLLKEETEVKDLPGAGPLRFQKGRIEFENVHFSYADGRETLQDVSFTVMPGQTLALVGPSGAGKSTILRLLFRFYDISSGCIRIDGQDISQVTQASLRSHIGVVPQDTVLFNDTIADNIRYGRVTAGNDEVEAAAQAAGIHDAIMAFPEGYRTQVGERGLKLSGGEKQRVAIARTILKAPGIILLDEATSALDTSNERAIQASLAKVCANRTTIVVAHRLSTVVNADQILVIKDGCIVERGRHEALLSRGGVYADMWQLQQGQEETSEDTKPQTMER
AP-2 complex subunit beta (Homo sapiens), sequence (P63010 whole entry, looked up, the tested form may be a part, one chain of several): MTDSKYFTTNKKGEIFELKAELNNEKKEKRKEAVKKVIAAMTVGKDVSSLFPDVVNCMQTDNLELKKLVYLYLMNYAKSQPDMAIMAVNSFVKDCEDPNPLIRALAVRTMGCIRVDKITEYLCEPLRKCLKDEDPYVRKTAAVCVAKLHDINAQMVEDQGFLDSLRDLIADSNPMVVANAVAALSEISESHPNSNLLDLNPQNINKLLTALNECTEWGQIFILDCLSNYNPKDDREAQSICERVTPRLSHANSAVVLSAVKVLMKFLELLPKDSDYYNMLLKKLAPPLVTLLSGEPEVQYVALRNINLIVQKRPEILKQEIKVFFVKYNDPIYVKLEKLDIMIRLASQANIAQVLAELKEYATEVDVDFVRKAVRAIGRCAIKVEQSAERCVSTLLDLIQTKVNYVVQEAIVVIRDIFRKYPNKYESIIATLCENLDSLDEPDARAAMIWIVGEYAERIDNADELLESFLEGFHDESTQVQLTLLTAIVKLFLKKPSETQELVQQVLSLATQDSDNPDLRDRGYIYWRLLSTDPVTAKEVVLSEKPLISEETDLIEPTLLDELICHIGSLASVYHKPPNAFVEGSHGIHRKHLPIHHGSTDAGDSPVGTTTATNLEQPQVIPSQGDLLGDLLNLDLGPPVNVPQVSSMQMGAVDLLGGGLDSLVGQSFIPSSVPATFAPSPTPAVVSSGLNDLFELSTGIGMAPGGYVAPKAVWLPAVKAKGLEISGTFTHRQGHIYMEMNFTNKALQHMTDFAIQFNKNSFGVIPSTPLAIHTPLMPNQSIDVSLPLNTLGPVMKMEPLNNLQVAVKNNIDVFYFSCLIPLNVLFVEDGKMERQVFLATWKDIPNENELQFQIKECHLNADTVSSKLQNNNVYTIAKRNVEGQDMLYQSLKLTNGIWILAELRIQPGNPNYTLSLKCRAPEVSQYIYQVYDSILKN
Integrin beta-1 (Homo sapiens) + Integrin alpha-4 (Homo sapiens), sequence (P05556 whole entry, looked up): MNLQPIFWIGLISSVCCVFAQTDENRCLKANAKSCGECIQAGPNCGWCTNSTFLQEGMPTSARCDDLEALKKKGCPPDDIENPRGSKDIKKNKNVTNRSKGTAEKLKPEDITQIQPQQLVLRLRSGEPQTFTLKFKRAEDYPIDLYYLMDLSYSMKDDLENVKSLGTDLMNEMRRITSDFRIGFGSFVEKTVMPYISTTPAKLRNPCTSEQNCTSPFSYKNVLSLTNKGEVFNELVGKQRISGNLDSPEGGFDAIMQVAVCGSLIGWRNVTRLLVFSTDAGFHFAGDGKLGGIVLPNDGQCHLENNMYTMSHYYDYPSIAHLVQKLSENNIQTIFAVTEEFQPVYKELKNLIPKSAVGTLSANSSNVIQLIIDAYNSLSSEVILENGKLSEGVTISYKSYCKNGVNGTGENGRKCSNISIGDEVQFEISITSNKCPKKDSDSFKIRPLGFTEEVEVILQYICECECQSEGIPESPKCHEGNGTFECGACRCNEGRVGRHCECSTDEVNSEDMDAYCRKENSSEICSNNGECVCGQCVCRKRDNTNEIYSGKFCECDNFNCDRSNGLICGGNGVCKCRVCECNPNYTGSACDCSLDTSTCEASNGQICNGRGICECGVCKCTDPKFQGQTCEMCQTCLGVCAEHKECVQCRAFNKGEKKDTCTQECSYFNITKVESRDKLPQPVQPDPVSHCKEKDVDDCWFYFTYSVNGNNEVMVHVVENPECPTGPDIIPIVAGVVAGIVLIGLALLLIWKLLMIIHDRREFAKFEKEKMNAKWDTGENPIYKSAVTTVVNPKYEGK
Integrin beta-1 (Homo sapiens) + Integrin alpha-4 (Homo sapiens), sequence (P13612 whole entry, looked up): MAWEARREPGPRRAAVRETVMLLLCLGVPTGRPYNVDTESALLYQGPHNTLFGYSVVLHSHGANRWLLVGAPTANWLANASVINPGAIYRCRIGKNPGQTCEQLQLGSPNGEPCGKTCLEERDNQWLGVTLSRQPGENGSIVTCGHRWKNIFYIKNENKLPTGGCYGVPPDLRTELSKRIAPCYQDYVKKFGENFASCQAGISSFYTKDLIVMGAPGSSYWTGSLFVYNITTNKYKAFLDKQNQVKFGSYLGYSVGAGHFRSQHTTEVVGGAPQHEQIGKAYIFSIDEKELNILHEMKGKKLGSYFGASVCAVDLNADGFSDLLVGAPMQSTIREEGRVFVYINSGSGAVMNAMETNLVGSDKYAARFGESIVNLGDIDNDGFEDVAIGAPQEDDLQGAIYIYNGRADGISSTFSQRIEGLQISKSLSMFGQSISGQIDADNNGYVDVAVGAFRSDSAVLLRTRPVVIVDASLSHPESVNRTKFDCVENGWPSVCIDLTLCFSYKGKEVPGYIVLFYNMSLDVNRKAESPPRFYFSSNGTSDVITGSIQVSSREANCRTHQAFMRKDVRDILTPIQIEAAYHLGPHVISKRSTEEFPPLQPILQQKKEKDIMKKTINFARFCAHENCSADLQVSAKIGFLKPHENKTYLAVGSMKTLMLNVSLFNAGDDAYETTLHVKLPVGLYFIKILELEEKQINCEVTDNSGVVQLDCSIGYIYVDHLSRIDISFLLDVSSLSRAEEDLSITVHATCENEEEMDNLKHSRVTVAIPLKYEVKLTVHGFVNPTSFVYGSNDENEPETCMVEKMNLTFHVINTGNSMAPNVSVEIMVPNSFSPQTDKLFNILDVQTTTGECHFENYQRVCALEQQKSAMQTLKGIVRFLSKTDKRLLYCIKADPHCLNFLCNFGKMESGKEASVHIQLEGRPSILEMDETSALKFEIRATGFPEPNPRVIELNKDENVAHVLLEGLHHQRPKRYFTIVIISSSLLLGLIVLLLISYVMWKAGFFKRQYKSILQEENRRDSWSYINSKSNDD

| Compound | percent of DMSO control GFP [1] | GFP response vs DMSO [2] | percent response of DMSO control [3] | GFP response vs DMSO [4] | GFP response, % of DMSO [5] | double positive events [6] | vesicle binding response [6] | inhibition [7] | superoxide response (% of plate) [8] | aptamer binding inhibition [9] | inhibition [10] | response [11] | binding (% of control) [12] | efflux inhibition (fraction of control) [13] | inhibition [14] | differentiation response [15] |
| --- | --- | --- | --- | --- | --- | --- | --- | --- | --- | --- | --- | --- | --- | --- | --- | --- |
| O=c1nc2cccc3c2=c(/c1=C(\O)c1ccccc1)c1ccccc1c3=O | 102% (inactive) | 102% (inactive) | 105% (inactive) | 96.4% (inactive) | 99.3% (inactive) | 47.4% | 175% (inactive) | -23.6% (inactive) | 99.9% (inactive) | 8% (inactive) | 17.9% (inactive) | 1.67% (inactive) | 91% (inactive) | -0.16 (inactive) | 9% (inactive) | -6.66% (inactive) |
| COc1ccc(CCNC(=S)NC(=O)/C=C/c2ccc(C)cc2)cc1OC | 101% (inactive) | 107% (inactive) | 106% (inactive) | 103% (inactive) | 95.4% (inactive) | 51.6% | 136% (inactive) | 3.49% (inactive) | 98.2% (inactive) | 2% (inactive) | 13.3% (inactive) | -1.1% (inactive) | 106% (inactive) | 0.22 (inactive) | 4% (inactive) | -8.27% (inactive) |
| CCOC(=O)C1=C(N)Oc2c(oc(CO)cc2=O)C1c1ccc(F)c(F)c1 (centres undefined) | 99.1% (inactive) | 101% (inactive) | 99.8% (inactive) | 94.3% (inactive) | 97.3% (inactive) | 56.7% | 213% (inactive) | 9.09% (inactive) | 98% (inactive) | 1% (inactive) | 42.8% (inactive) | -11.2% (inactive) | 104% (inactive) | 0.03 (inactive) | 2% (inactive) | -18% (inactive) |
| CC(=O)Oc1ccc(C(=O)O)cc1OC(C)=O | 98% (inactive) | 104% (inactive) | 104% (inactive) | 99.4% (inactive) | 98.4% (inactive) | 59.1% | 164% (inactive) | -3.04% (inactive) | 98.2% (inactive) | 4% (inactive) | -6.29% (inactive) | 0.26% (inactive) | 105% (inactive) | -0.01 (inactive) | 6% (inactive) | 1.41% (inactive) |
| Cn1c2ccccc2c2cc(/C=C(\NC(=O)c3ccccc3)C(=O)O)ccc21 | 95.6% (inactive) | 90.8% (inactive) | 106% (inactive) | 92.3% (inactive) | 95.7% (inactive) | 58% | 107% (inactive) | -9.57% (inactive) | 111% (inactive) | 3% (inactive) | -8.15% (inactive) | 1.01% (inactive) | 96.5% (inactive) | -0.43 (inactive) | 10% (inactive) | -14.7% (inactive) |
| CCOc1ccc(C(=O)/C=C/c2cc(OC)c(OC)c(OC)c2)cc1 | 97.1% (inactive) | 105% (inactive) | 92% (inactive) | 105% (inactive) | 89.4% (inactive) | 54.7% | 209% (inactive) | -0.24% (inactive) | 91.6% (inactive) | -3% (inactive) | 4.7% (inactive) | 1.41% (inactive) | 104% (inactive) | 0.25 (inactive) | 4% (inactive) | 40.2% (inactive) |
| COc1cc2c(cc1OC)C(c1cc(OC)c(OC)c(OC)c1)NCC2 (centres undefined) | 101% (inactive) | 103% (inactive) | 108% (inactive) | 90.3% (inactive) | 102% (inactive) | 59.3% | 148% (inactive) | -0.24% (inactive) | 102% (inactive) | 2% (inactive) | -5.98% (inactive) | -3.82% (inactive) | 96% (inactive) | -0.01 (inactive) | 7% (inactive) | -14.7% (inactive) |
| Cc1cnc(C(=O)N2CCCC(C(=O)c3ccc(Cl)cc3C)C2)cn1 (centres undefined) | 104% (inactive) | 99.9% (inactive) | 105% (inactive) | 96.4% (inactive) | 101% (inactive) | 50% | 175% (inactive) | -2.11% (inactive) | 109% (inactive) | 2% (inactive) | 21.9% (inactive) | 2.89% (inactive) | 101% (inactive) | 0.18 (inactive) | -25% (inactive) | -18% (inactive) |
| CC[C@]1(O)C[C@@H]2CN(CCc3c([nH]c4ccccc34)[C@@](C(=O)OC)(c3cc4c(cc3OC)N(C)[C@H]3[C@@](O)(C(=O)OC)[C@H](OC(C)=O)[C@]5(CC)C=CCN6CC[C@]43[C@@H]65)C2)C1 | 102% (inactive) | 101% (inactive) | 101% (inactive) | 92.3% (inactive) | 99% (inactive) | 55.4% | 153% (inactive) | 23.1% (inactive) | 86.7% (inactive) | -13% (inactive) | -7.9% (inactive) | 1.26% (inactive) | 111% (inactive) | 0.59 (active) | 8% (inactive) | 3.03% (inactive) |
